Screening results as filed in PubChem BioAssay.
The list is not random: actives were taken first. Their share in the collection is about 6%.
DRD3 antagonist – D3 dopamine receptor (human) antagonism. P35462. D3R cells, DiscoveRx beta-arrestin luminescence, antagonist mode; hits give low values. max response, negative = inhibition, %. 360,000 tested, 2.5% active; in the data active means max response below about -50%; inconclusive means no clear call, values can overlap the other calls
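Cells expressing the human receptor were seeded at 1500 cells/well, incubated overnight at 37 degrees C in 5% CO2, then exposed to library compounds with dopamine controls for 90 minutes at 37 degrees C before luminescent detection.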
Chronic BCR inh – inhibitors of chronic active B-cell receptor signaling; ABC-DLBCL IkBa-CBG/CBR reporter, luminescence ratio, 4 h; Potency, µM (top dose mostly 46.1 µM), usual class: inhibitors; 340,000 tested, 0.05% active; AID 493014; active means well fitted inhibition curve with a large enough effect in the signal ratio, with a control signal flat, not every such curve was filed as active; inconclusive means small, poorly fitted or top-dose-only effect, or effect the other way, or a change in a side signal; the % refers to the signal ratio
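Concentration-response series (up to 46 uM) were applied to TMD8 dual-reporter cells for 4 h at 37C with doxycycline. Green/red ratio, after filter-overlap correction, defined %Activity; red signal alone was normalised to basal cells and zero luminescence.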
D1 ag – activates the human D1 dopamine receptor | P21728 | 360,000 tested, 1% active | HEK293 T-REx D1 cells, calcium flux, agonist mode | activation, % at 2 µM | AID 504660; in the data active means activation above about 30%
Target sequence (P21728 whole entry, looked up): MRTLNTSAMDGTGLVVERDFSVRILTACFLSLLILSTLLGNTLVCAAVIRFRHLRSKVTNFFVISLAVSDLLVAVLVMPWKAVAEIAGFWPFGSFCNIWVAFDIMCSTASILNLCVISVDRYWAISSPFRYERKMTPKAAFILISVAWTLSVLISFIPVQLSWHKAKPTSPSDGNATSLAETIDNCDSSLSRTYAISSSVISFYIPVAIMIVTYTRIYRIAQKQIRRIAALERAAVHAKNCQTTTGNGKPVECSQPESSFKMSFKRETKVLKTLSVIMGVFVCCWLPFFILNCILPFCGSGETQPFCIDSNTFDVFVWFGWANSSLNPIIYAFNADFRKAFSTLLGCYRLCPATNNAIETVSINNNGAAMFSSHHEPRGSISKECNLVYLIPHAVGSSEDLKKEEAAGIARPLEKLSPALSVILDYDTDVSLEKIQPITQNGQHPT
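Tetracycline-induced HEK293 TREx D1 cells, force-coupled to calcium signalling, were dye-loaded with a no-wash calcium kit. Compound was pin-added after a 10 s baseline. Fluorescence was read kinetically at 1 cycle/s for 180 s, with calcium rises flagged as agonism.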
D1 antag – human D1 dopamine receptor antagonism; activity change, negative = inhibition, % at 10 µM; HEK293 TREx D1 cells, calcium flux, dopamine EC80; hits give low values; 360,000 tested, 3.2% active; P21728; in the data active means activity change below about -30%
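HEK293 T-REx cells expressing inducible, force-coupled D1 receptor; no-wash Ca dye, 30–90 min RT. Cmpd → 180 s read at 1 Hz → EC80 DA → 180 s read.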
D3 ag – agonists of human D3 dopamine receptor; P35462; D3R DiscoveRx beta-arrestin cells, luminescence, 90 min; max activation, %; 410,000 tested, 0.58% active; AID 652048; in the data active means max activation above about 30%
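Agonist-mode cell screen: cells plated at 1500/well and incubated overnight at 37 °C, then exposed to library compounds for 90 min at 37 °C. Detection reagent was added for 30–60 min at room temperature, and luminescence was read.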
D1 potentiator – enhances dopamine response at the human D1 receptor; HEK293 TREx D1 cells, calcium flux, dopamine EC20 potentiation; P21728; 360,000 tested, 0.036% active; potentiation, % at 10 µM; in the data active means potentiation above about 30%
Of the large screens only hits and unclear results are named; the others gave an inactive call.

CC(C)CNC(=O)c1cccc(NC(=O)CSc2ccc(Cl)cc2)c1	Chronic BCR inh inconclusive
O=C(CCC1N=C2c3ccccc3N=C(SCc3ccccc3Cl)N2C1=O)NCCc1ccccc1 (stereo unspecified)	none (no result: DRD3 antagonist, Chronic BCR inh)
C=C1C(=O)[C@]23C[C@H]1CCC2[C@]1(C)CCC[C@@](C)(C(=O)O)C1C[C@@H]3O (stereo partly specified)	DRD3 antagonist -89 (no result: Chronic BCR inh, D1 ag, D1 antag, D1 potentiator)
CCn1cc(Cl)c(C(=O)Nc2ccccc2C(N)=O)n1	Chronic BCR inh inconclusive, D3 ag 48
O=C(CCCSc1ccc(Cl)cc1)Nc1cc(S(=O)(=O)N2CCOCC2)ccc1O	D1 antag -45
CCOc1ccc(C2NC(=O)c3ccccc3O2)cc1OCC (stereo unspecified)	none
COc1ccc2c(c1)CCc1c(C(=O)Nc3c(C)nn(Cc4ccc(Cl)c(Cl)c4)c3C)noc1-2	none (no result: DRD3 antagonist, Chronic BCR inh)
CCCCNc1c(-c2ccc(OC)c(SC3CCCCC3)c2)nc2cc(C)ccn12	Chronic BCR inh inconclusive
Clc1ccc(CNCCC2=CCCCC2)cc1	DRD3 antagonist -71, Chronic BCR inh inconclusive
CCN(CC)c1ccc2cc(C#N)c(=O)oc2c1	D1 ag 31.9
Cc1ccccc1C(=O)Nc1cccc(NC(=O)c2ccc(C(C)(C)C)cc2)c1	none (no result: DRD3 antagonist, Chronic BCR inh)
Cc1cc(N2CCN(C)CC2)nc2ccc(NC(=O)CCC(=O)NCCC3=CCCCC3)cc12	DRD3 antagonist -53.2 (no result: Chronic BCR inh, D1 ag, D1 antag, D1 potentiator)
Cc1cccc(NC(=O)CCn2cnnn2)c1C	none (no result: DRD3 antagonist, Chronic BCR inh)
COc1cc(S(=O)(=O)N2CCC(O)(c3cccc(C(F)(F)F)c3)CC2)ccc1-n1cnnn1	DRD3 antagonist -82, Chronic BCR inh inconclusive
CCOc1ccc(CC(=O)Nc2cccc(-c3ccc4nnc(C)n4n3)c2)cc1	Chronic BCR inh inconclusive, D1 antag -32
O=C(Nc1ccccc1)c1nn(-c2ccccc2)c(=O)cc1C(F)(F)F	DRD3 antagonist -50
Cc1cccc(NCc2ccc(O)c3ncccc23)c1C	none
Cc1cccc(-c2nc(SCC(=O)N(C)c3ccccc3)c3c(=O)n(C)c(=O)n(C)c3n2)c1	none (no result: DRD3 antagonist, Chronic BCR inh)
Cc1ccc2nc(N3CCC(C(=O)N4CCN(c5cccc(Cl)c5)CC4)CC3)[nH]c2c1	D1 ag 43 (no result: DRD3 antagonist, Chronic BCR inh)
Cc1ccc(CNC(=O)CN2C(=O)CCc3cc(S(=O)(=O)N4CCCCC4)ccc32)cc1	none (no result: DRD3 antagonist, Chronic BCR inh)
O=C(C(=O)N1CCN(C(=O)c2ccco2)CC1)c1ccccc1	none (no result: Chronic BCR inh, D1 ag, D1 antag, D1 potentiator)
COc1ccc(NC(=O)c2c(C)oc3ccc(O)c(CN4CCCCCC4)c23)cc1Cl	none (no result: DRD3 antagonist, Chronic BCR inh)
CC(=O)N(Nc1ccccc1)c1ccccc1	Chronic BCR inh inconclusive, D1 antag -52
COc1cc(C(=O)OCCNC(=O)c2ccncc2)cc(OC)c1OC	Chronic BCR inh inconclusive, D1 antag -39
COc1ccc(CC2S/C(=N/N=C/c3ccccc3O)NC2=O)cc1 (stereo unspecified)	Chronic BCR inh inconclusive
Cc1nc(N2CCOCC2)c2c(C(=O)NCc3ccc(Cl)cc3)c(C)oc2n1	none (no result: DRD3 antagonist, Chronic BCR inh)
COCCCNC(=S)N1CCN(c2ccc([N+](=O)[O-])cc2)CC1	D1 antag -33
COc1ccc([C@H]2/C=C\CN(C(=O)C3CCCC3)[C@@H](C)C(=O)N2Cc2ccc(F)cc2)cc1	DRD3 antagonist inconclusive (no result: Chronic BCR inh, D1 ag, D1 antag, D1 potentiator)
CC(NS(=O)(=O)c1ccc(Br)cc1)c1ccccc1 (stereo unspecified)	D1 antag -34
O=C(NCCc1ccccc1)C1CCCN1C(=O)Nc1cccc(Cl)c1 (stereo unspecified)	DRD3 antagonist -73
CN1CCN(c2ccc(NC(=O)c3ccccc3Br)cc2)CC1	Chronic BCR inh inconclusive
Nc1nc(N)c(N=Nc2ccc(Cl)cc2)c(=O)[nH]1	Chronic BCR inh inconclusive
O=C1S/C(=C/c2ccc(N3CCOCC3)o2)C(=O)N1Cc1c(F)cccc1Cl	DRD3 antagonist inconclusive, D1 ag 129 (no result: D1 antag)
O=C1c2c(-c3ccc(Br)cc3)noc2CCN1Cc1cn(C2CCCC2)nn1	none (no result: Chronic BCR inh, D1 ag, D1 antag, D1 potentiator)
COc1ccc(C(=O)N2CCC(c3ccncc3)CC2)cc1OC	none (no result: DRD3 antagonist)
CC(C)(C)C(=O)N1CCN(c2c(Cl)cccc2[N+](=O)[O-])CC1	D1 antag -52
C[C@@H]1CN([C@@H](C)CO)S(=O)(=O)c2ccc(/C=C/c3ccccc3)cc2O[C@@H]1CN(C)Cc1ccc(C(=O)O)cc1	D3 ag 37.5 (no result: Chronic BCR inh, D1 ag, D1 antag, D1 potentiator)
Cc1[nH]c(=O)[nH]c(=O)c1S(=O)(=O)N1CCCC(C(=O)NCCc2ccc(Cl)cc2)C1 (stereo unspecified)	Chronic BCR inh inconclusive, D1 antag -35
Cc1nn2c(-c3ccccc3)ccnc2c1Br	none
O=C(/C=C/c1ccccc1)CCN1CCCCC1	DRD3 antagonist -87.7 (no result: Chronic BCR inh, D1 ag, D1 antag, D1 potentiator)
COc1ccc(CNC(=O)c2cc(C)nc3c2c(C)nn3-c2cccc(Cl)c2C)cc1	none (no result: DRD3 antagonist, Chronic BCR inh)
COC(=O)c1ccccc1NC1=C/C(=N\S(=O)(=O)c2cccs2)c2ccccc2C1=O	DRD3 antagonist -93, Chronic BCR inh inconclusive
c1ccc(Cn2nnnc2CN2CCOCC2)cc1	D1 antag -33.6
O=C(NNc1c2ccccc2nc2ccccc12)c1ccc(O)cc1	DRD3 antagonist -64.2, Chronic BCR inh inconclusive
CCOCCN1CCN(C2c3ccccc3CSc3ccccc32)CC1 (stereo unspecified)	DRD3 antagonist -76.2 (no result: Chronic BCR inh, D1 ag, D1 antag, D1 potentiator)
CCOc1ccc(OCC)c(NS(=O)(=O)c2cc(-c3onc(C)c3C)ccc2OC)c1	none (no result: DRD3 antagonist, Chronic BCR inh)
CCc1cc(C(=O)NNC(=S)NC2CCCCC2)cs1	Chronic BCR inh inconclusive
COc1ccc(NC(=O)CSc2nc3ccccc3nc2N2CCCC2)cc1Cl	none
COCCNC(=O)C1(C)CCCN(Cc2ccc3ccccc3c2Br)C1 (stereo unspecified)	none (no result: Chronic BCR inh, D1 ag, D1 antag, D1 potentiator)
Cc1cc(Cl)ccc1OCC(=O)N1CCC(c2nc3ccccc3s2)CC1	none (no result: DRD3 antagonist, Chronic BCR inh)
Cc1ccc(C(C)C)c(OCC(=O)Nc2ccc(O)c(-c3nc4cc(Cl)ccc4o3)c2)c1	none (no result: DRD3 antagonist, Chronic BCR inh)
CC(C)N1C(=O)c2ccccc2NC(=O)C1C(=O)NCc1ccccc1 (stereo unspecified)	none (no result: Chronic BCR inh, D1 ag, D1 antag, D1 potentiator)
Cc1ccc(C(=O)c2cn(CC(=O)Nc3ccc(C)cc3Cl)c3nc(C)ccc3c2=O)cc1	none (no result: DRD3 antagonist, Chronic BCR inh)
CC1=NN(c2ccc([N+](=O)[O-])cc2)C(=O)/C1=C\N(C)C	DRD3 antagonist -57, Chronic BCR inh inconclusive
COc1cccc(CCNC(=O)c2c(O)nc3cc(C)ccn3c2=O)c1	none (no result: DRD3 antagonist, Chronic BCR inh)
Cc1ccc(Cn2cc(CN3CC(N4CCN(CCN(C)C)CC4)CS3(=O)=O)nn2)cc1 (stereo unspecified)	none (no result: Chronic BCR inh, D1 ag, D1 antag, D1 potentiator)
CC(C)=CCC/C(C)=C/CC/C(C)=N/O	D1 antag -32
Cc1ccccc1CN1C(=O)c2ccccc2S(=O)c2ccc(C(=O)N3CCOCC3)cc21 (stereo unspecified)	none (no result: DRD3 antagonist, Chronic BCR inh)
Cc1ccc(CN2CCCn3nc(C(=O)NCc4ccc(N(C)C)cc4)cc3C2=O)cc1	none (no result: DRD3 antagonist, Chronic BCR inh)
COC(=O)c1ccc(COc2ccccc2/C=N/NS(=O)(=O)c2ccccc2)cc1	Chronic BCR inh inconclusive, D1 antag -51.4
CCN1CCN(C(c2cccs2)C(C)NC(=O)c2cccnc2)CC1 (stereo unspecified)	none
COc1ccc(Nc2nc(OC)nc(OC)n2)cc1	none
COc1ccc(C2c3c(n(C)c4ccccc34)C(=O)N2CC(=O)Nc2ccccc2F)cc1 (stereo unspecified)	none (no result: DRD3 antagonist, Chronic BCR inh)
